Assay [1] is described as follows: qHTS assay to identify small molecule antagonists of the estrogen related receptor (ERR) signaling pathway - cell viability counter screen (AID 1224818). Further: potency means the concentration at half of the fitted maximal effect. In a few lines: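 Viability of ERR cells, CellTiter-Fluor fluorescence; 17.5 h compound exposure at 37 C, DMSO vehicle; 30 min reagent incubation at 37 C/5% CO2.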
On the technique in general: In qHTS, concentration-response curves come from the screen itself.

Assay [2] is described as follows: qHTS assay to identify small molecule antagonists of the estrogen related receptor (ERR) signaling pathway (AID 1224819; further: nearly all actives have a fitted effect of over 50% in size; further: potency means the concentration at half of the fitted maximal effect). In a few lines:
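Seed ERR cells 2,000/well; rest 6 h at 37 C/5% CO2; pin compounds in DMSO; incubate 18 h at 37 C; add One-Glo; wait 30 min at room temperature; measure luminescence.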

A short description of assay [3]: qHTS assay to identify small molecule agonists of the estrogen related receptor (ERR) signaling pathway (AID 1224820). In a few lines:
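After 6 h plating (2,000 cells/well) and 18 h compound treatment at 37 C, ERR cells were lysed with One-Glo and luminescence read after 30 min at room temperature.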

The test system of assay [4] is estrogen-related receptor alpha (ERRalpha) with PGC-1alpha coactivator, human. In words: qHTS assay to identify small molecule antagonists of the estrogen related receptor signaling pathway with the pleiotropic PPARgamma coactivator (PGC) (AID 1224821; calls by dose curve; further: nearly all actives have a fitted effect of over 50% in size; further: potency means the concentration at half of the fitted maximal effect). In short, it runs like this: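 Luminescence from One-Glo luciferase reagent (30 min, room temperature) measured after 18 h compound treatment at 37 °C. Cells carry the PGC/ERR reporter and were seeded 6 h prior to dosing.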

Assay [5] is described as follows: qHTS assay to identify small molecule antagonists of the estrogen related receptor signaling pathway with the pleiotropic PPARgamma coactivator (PGC) cell viability counter screen (AID 1224822; further: potency means the concentration at half of the fitted maximal effect). In a few lines: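 17.5 h compound treatment of PGC/ERR cells at 37 C; readout CellTiter-Fluor fluorescence; run alongside the PGC/ERR antagonist screen to flag cytotoxic compounds.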

Assay [6] can be described thus: qHTS assay to identify small molecule agonists of the estrogen related receptor signaling pathway with the pleiotropic PPARgamma coactivator (PGC) (AID 1224823). In a few lines: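 Luminescence from One-Glo reagent (30 min, room temperature) was read after 18 h compound treatment at 37 C of PGC/ERR cells plated 6 h beforehand; compounds delivered in DMSO by pin tool.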

Structures are written as SMILES. Results filed as inconclusive are left out. Calls of active or inactive are those of the source. Unless noted, the call rests on the fitted dose curve; in most records, active means well fitted curve in the direction sought with a large enough effect in the repeat runs; inconclusive means weak or mixed curves; inactive means no such curve, though single readings can be large; an effect the other way counts as inactive or inconclusive.

As for `OCC1NCC(O)C(O)C1O` (stereo unspecified), the Potency entry in assay [1], in assay [2], in assay [3], in assay [4], in assay [5] and in assay [6] was “inactive” throughout.

For `O=c1cc(-c2ccccc2)[nH]c2nc(Cl)ccc12`, the Potency entry in assay [1], in assay [2], in assay [3], in assay [4], in assay [5] and in assay [6] was “inactive” each time.

With `CC1(C)CCC2=C(O1)c1ccccc1C(=O)C2=O`, the Potency in assay [1] was 16.8 µM (active); in assay [2], 9.44 µM (active); in assay [4], 13.3 µM (active); in assay [5], 18.8 µM (active). In addition, the Potency result in assay [3] and in assay [6] was “inactive” in each case.

With `CCCCCC(O)CCCC(=O)O` (stereo unspecified), the Potency result in assay [1], in assay [2], in assay [3], in assay [4], in assay [5] and in assay [6] was “inactive” each time.

For the compound `N[C@@H](CCCC(=O)O)C(=O)O`, the Potency result in assay [1], in assay [2], in assay [3], in assay [4], in assay [5] and in assay [6] was “inactive” throughout.

Consider `Nc1nc(OCc2ccccc2)c2[nH]cnc2n1`, for which the Potency entry in assay [1], in assay [2], in assay [3], in assay [4], in assay [5] and in assay [6] was “inactive” each time.

Regarding `Cc1cccc(-c2[nH]ncc2-c2ccc3ncccc3n2)n1`, the Potency result in assay [1], in assay [3], in assay [5] and in assay [6] was “inactive” throughout. For the same compound, the Potency in assay [2] is 1.23 µM (active); in assay [4] it was 1.44 µM (active).

With `Nc1ccc(N2C(=O)c3ccccc3C2=O)c(Cl)c1`, the Potency result in assay [1], in assay [2], in assay [3], in assay [4], in assay [5] and in assay [6] was “inactive” each time.

`CC1=C(C(=O)O)N2C(=O)[C@@H](NC(=O)C(N)c3ccccc3)[C@H]2SC1` (stereo partly specified): the Potency result in assay [1], in assay [2], in assay [3], in assay [4], in assay [5] and in assay [6] was “inactive” each time.

For `O=C1c2c(O)cc(O)cc2OC(c2ccc(O)c(O)c2)C1O` (stereo unspecified), the Potency entry in assay [1], in assay [2], in assay [3], in assay [4], in assay [5] and in assay [6] was “inactive” throughout.

Regarding `CC(C)(C)NCC(O)COc1cccc2[nH]c(=O)[nH]c12` (stereo unspecified), the Potency entry in assay [1], in assay [2], in assay [3], in assay [4], in assay [5] and in assay [6] was “inactive” in each case.

(Values after PubChem BioAssay (Tox21).)
